Screening data deposited in PubChem BioAssay by National Center for Advancing Translational Sciences (NCATS).
Vaccinia Venus = inhibitors of vaccinia virus (Venus reporter); Vaccinia virus Venus reporter expression, fluorescence; Potency, µM (series often up to 36.5 µM), for inactives: at the top dose activity change, negative = inhibition, actives largely listed as inhibitors; 0.46% of 330,000 active; calls by dose curve; tested in A549 cells; note: potency is the fitted concentration of half-maximal effect; % is set by controls: 0 for no effect and ±100 for the full control effect; nearly all actives have a fitted effect of over 30% in size
VACV mCherry inh = vaccinia inhibition (mCherry reporter); 0.63% of 310,000 active; Potency, µM (doses to about 36.5 µM), for the others: at the top dose activity change, negative = inhibition, hits mostly inhibitors; Vaccinia virus mCherry reporter infection, fluorescence; calls by dose curve; tested in A549 cells; note: potency is the fitted concentration of half-maximal effect; % is set by controls: 0 for no effect and ±100 for the full control effect; nearly all actives have a fitted effect of over 35% in size
Shiga inhibitor = blocks Shiga toxin action in Vero cells. Vero cells, Shiga toxin protein synthesis inhibition reporter. inhibition, % at 38.7 µM. 9.2% of 290,000 active. AID 2315; in the data active = inhibition mostly above about 28%, no sharp cut-off; inactive = mostly below about 43%; note: 0% is about no effect
Lassa entry inh = inhibitors of Lassa virus binding or cell entry | Lassa virus pseudotype entry inhibition, cell reporter | Potency, µM (titrated, usually from 37.9 µM), for the others: at the highest dose activity change, negative = inhibition, most hits filed as inhibitors | 1.2% of 300,000 active | AID 540256; calls by dose curve; tested in HEK293 cells; note: potency is the fitted concentration of half-maximal effect; % is set by controls: 0 for no effect and ±100 for the full control effect; nearly all actives have a fitted effect of over 50% in size
Cycloheximide cs = counter-screen hit for Shiga toxin inhibitors, cycloheximide; cell reporter, cycloheximide protein synthesis inhibition counterscreen; max response, %; 12% of 300,000 active; AID 2314; in the data active = max response mostly above about 13%, no sharp cut-off; inactive = mostly below about 14%; note: read at 38.3 µM for the half of the compounds with a filed dose; 0% is about no effect
Marburg entry inh = Marburg virus entry inhibition | Marburg virus pseudotyped entry inhibition, cell reporter | Potency, µM (top dose mostly 37.8 µM), for the others: top-dose activity change, negative = inhibition, most hits filed as inhibitors | 1.8% of 300,000 active | AID 540276; calls by dose curve; tested in HEK293 cells; note: potency is the fitted concentration of half-maximal effect; % is set by controls: 0 for no effect and ±100 for the full control effect
Numbers without * were called inactive; i = inactive; ? = inconclusive; nt = no result shown; ! = not active in a repeat; [ ] = dose if it differs, or a comment. Only a selection was taken, and hits are over-represented in it overall.

SMILES	Vaccinia Venus	VACV mCherry inh	Shiga inhibitor	Lassa entry inh	Cycloheximide cs	Marburg entry inh
COc1cc(/C=C/c2ccc3cccc(O)c3n2)cc(OC)c1OC	-21.8%	8.91µM*	62.6*	?	33.3*	?
O=C(NCc1ccco1)c1ccc2c(c1)CCO2	1.3%[7.34 µM]	-0.1%[7.34 µM]	16.7	13.0%	17.9	-1.0%[46.1 µM]
CCn1ncc(NC(=S)Nc2ccc(OC)c(OC)c2)c1C(N)=O	-10.3%	-10.1%	33.2	nt	5.5	-3.0%[46.1 µM]
COC(=O)C1=C(C)NC(=O)NC1c1cn(-c2ccccc2)nc1-c1ccc(OC)c(Cl)c1 (stereo unspecified)	-16.5%	-1.2%	nt	-3.8%[46.1 µM]	nt	nt
Nc1nc(NCc2ccco2)nc(N2CCCCC2)c1[N+](=O)[O-]	-21.1%	-20.4%	-4.4	0.7%	-5.5	10µM*
O=C(NC12CC3CC(CC(C3)C1)C2)c1ccc(COc2ccc(Cl)cc2[N+](=O)[O-])o1	-40.0%	nt	1.7	?	-0.9	?
CN(C)c1ccc(C(=O)/C=C/c2cccnc2)cc1	nt	nt	82.5*	nt	45.8*	nt
OCc1ccccc1OCCOc1ccc(Cl)c2cccnc12	nt	nt	57.5	1.3%	27.3*	12.6%
CCn1nnc(NC(=O)c2ccc(-c3ccc(Cl)cc3)o2)n1	-6.5%	-6.6%	34.9*	-17.1%	35.9*	12.6%[46.1 µM]
COc1cccc(-c2nc3cc4c(cc3cc2CN(C(=O)c2cc(C)nn2C)C2CC2)CCC4)c1OC	-7.5%	-19.6%	nt	nt	nt	nt
Clc1ccccc1OCc1nc(-c2ccncc2)no1	-8.4%	-11.1%	85.7*	-20.3%	49.2*	?
CC1CCN(S(=O)(=O)c2cccc(C(=O)N(C)C3(C)CCS(=O)(=O)C3)c2)CC1 (stereo unspecified)	-15.1%	-3.2%	-5.2	?	-4.0	nt
CC(=O)C1=C(O)C(=O)N(C)C1c1ccccc1[N+](=O)[O-] (stereo unspecified)	-8.0%	?	20.6	4.7%[46.1 µM]	16.6*	-5.1%[46.1 µM]
CC(=O)c1ccc(N2C(=NC(=O)C3CCCO3)SC3CS(=O)(=O)CC32)cc1 (stereo unspecified)	-6.2%	-15.4%	-7.6	-0.9%[46.1 µM]	-2.4	?
N/C(=N\OC(=O)c1cccc(Br)c1)c1ccccn1	nt	nt	35.9*	nt	65.8*	nt
CN(C)c1ccc(C(=O)c2ccc(N(C)C)c3ccccc23)cc1	?	nt	68.2*	0.251µM*	24.8*	?
Fc1ccc(-[n+]2nc(Nc3ccccc3)sc2-c2ccc(OCc3ccccc3)cc2)cc1	-24.5%	-12.2%	-1.4	nt	0.3	nt
Nc1nc(N)c(N=O)c(OCC2CCCCC2)n1	-17.2%	-0.4%	40.7*!	?	21.3*	?
Cc1ccc(C)c(N2CCN(C(=O)C(C)n3c(C)c4cnn(-c5ccccc5)c(=O)c4c3C)CC2)c1 (stereo unspecified)	-7.0%	-20.5%	nt	9.5%[46.1 µM]	nt	18.5%[46.1 µM]
O=C(NNC(=O)C12CC3CC(CC(C3)C1)C2)c1cccc(O)c1	-8.8%	21.0%	26.0	1.9%	2.4	10.9%[46.1 µM]
CC(C)(CO)NCc1c(OCc2ccc(Cl)cc2)ccc2ccccc12	?	?	nt	2.51µM*	-7.5	?
Cc1ccc2nc(-c3sc4nc(C)ccc4c3N)[nH]c2c1	nt	nt	43.6*	?	32.9*	-6.9%
Cn1c(SCC(=O)c2ccccc2)nnc1C1COc2ccccc2O1 (stereo unspecified)	-11.4%	-2.0%	45.0	10.2%[46.1 µM]	42.1*	16.7%[46.1 µM]
CCC1c2ccc(C)n2CCN1C(=O)Nc1ccccc1C(=O)OC (stereo unspecified)	-8.5%	nt	-5.5	0.1%	6.9	-29.0%
N#Cc1c(NC(=O)CSc2nc(N)cc(=O)[nH]2)sc2c1CCCCCC2	-21.3%	-22.7%	-5.8	-3.6%	-2.7	?
SMILES	Vaccinia Venus	VACV mCherry inh	Shiga inhibitor	Lassa entry inh	Cycloheximide cs	Marburg entry inh
Cc1cc2nc(-c3ccccn3)c(-c3ccccn3)nc2cc1C	nt	nt	30.3	nt	17.6*	nt
O=C(NN=C1CCN(Cc2ccccc2)CC1)c1ccccc1O	-2.5%	-0.5%	35.4*	-12.0%	22.1*	-3.5%[46.1 µM]
COC1=C/C(=C/c2c(N)n3nc(-c4ccc(C)cc4)sc3nc2=O)C=CC1=O	0.7%	i	76.2*	18.4%[46.1 µM]	54.5*	?
c1ccc2c(c1)oc1c(Nc3ccc4c(c3)OCCO4)ncnc12	nt	nt	68.9*	?	53.8*	?
Nc1nc(-c2ccc3ccccc3c2)cs1	-20.1%	-22.6%	86.4*	18.5%	43.4*	?
Cc1c(CC(=O)NCCc2ccccc2F)c(=O)oc2cc(O)c(Cl)cc12	-4.1%[7.34 µM]	-5.6%[7.34 µM]	nt	-3.1%[46.1 µM]	nt	18.8%[46.1 µM]
O=C(Nc1cc2c(oc1=O)CCCC2=O)c1cccc(Cl)c1	nt	nt	61.3*	2.5%	15.4	7.1%
O=C(CSc1ccc(-c2cccs2)nn1)N1CCCCCC1	-3.8%	-12.6%	44.1*	-11.0%	20.0*	12.6%
CC(c1ccccc1)c1nnc(NC(=O)Nc2ccccc2)s1 (stereo unspecified)	-25.9%	i	-0.2	?	2.2	?
Cn1cnnc1SCc1nc(N)nc(Nc2ccccc2)n1	-4.8%	-6.7%	27.7	13.6%	3.4	?
CCCC(=O)NC(c1ccc(OC)c(OC)c1)c1cc(Cl)c2cccnc2c1O (stereo unspecified)	?	12.6µM*	1.0	?	-2.7	10µM*
CC(C)(C)c1ccc(C(=O)/C(C#N)=C/c2cccs2)cc1	24.9%	-4.4%	73.2*	1.2%[46.1 µM]	33.4*	7.6%[46.1 µM]
COc1cccc(OCCCOc2ccc([N+](=O)[O-])cc2Cl)c1	9.2%	-4.5%	2.1	13.5%	15.8	0.8%
C#CCn1cc(/C=N/NC(=O)COc2cccc3cccnc23)c2ccccc21	-10.4%	-14.1%	25.9*	-0.1%	11.8*	?
COc1ccc(/C=C/C(=O)c2ccccc2)c(OC)c1	-2.0%	-2.0%	74.1*	?	23.3*	?
Cc1nc2c(N=Nc3ccccc3F)c(N)nn2c(N)c1C#N	1.2%	i	7.7	-1.1%[46.1 µM]	16.5*	?
COc1cccc(CN2CCNC(=O)C2CC(=O)N(C)CCc2ccccn2)c1OC (stereo unspecified)	nt	nt	-10.7	nt	-1.2	nt
Cc1cc(CC(C)CC(C)(C)C)n(O)c(=O)c1 (stereo unspecified)	?	1µM*	nt	nt	nt	nt
Cc1oc(/N=C/c2ccc(O)cc2O)c(C#N)c1C	nt	nt	116.8*	13.0%	36.6*	8.1%
Cc1ccc(/C(O)=C2\C(=O)C(=O)N(C)C2c2ccccc2[N+](=O)[O-])cc1 (stereo unspecified)	-7.3%	i	nt	1.7%	36.9*	0.3%
CCN1C(=O)[C@@H]2[C@H]3[C@H](O)[C@H](O)CC(=NO[C@H](C)CN4CCCc5nc(C)c(C)cc54)[C@@H]3CC[C@H]2C1=O	nt	nt	nt	nt	nt	2.3%[14.2 µM]
Cc1ccc2c(=O)cc(C(=O)Nc3ccc(S(=O)(=O)N4CCCCC4C)cc3)oc2c1C (stereo unspecified)	2.0%	10.4%	nt	4.8%[46.1 µM]	nt	20.3%[46.1 µM]
Nc1ccc(C23CC4CC(CC(O)(C4)C2)C3)cc1	?	nt	23.7	2.2%	27.5*	?
C=C1CN2C(=NC(c3ccccc3)C(C(=O)OC)=C2C)O1 (stereo unspecified)	nt	nt	nt	nt	nt	-0.1%[14.2 µM]
Cc1cc(-c2nnc(CCC(=O)NCC(C)c3ccccc3)o2)no1 (stereo unspecified)	-2.0%	-2.4%	-1.3	?	13.4	?
Cc1ccc(NCc2ccccc2O)c(C)c1	-25.9%	?	48.0*	-8.5%	19.8*	?
O=C(/C=C/c1ccc([N+](=O)[O-])cc1)NCc1cccnc1	-2.1%	i	-15.3	11.4%	-3.2	-3.5%
O=C(NCC(c1ccccc1Cl)N1CCCC1)c1ccc(N2CCCC2=O)cc1 (stereo unspecified)	-11.8%	-19.3%	nt	?	nt	6.2%[46.1 µM]
NC(Cc1cc(O)c(O)cc1O)C(=O)O (stereo unspecified)	-10.9%	-5.5%	nt	?	nt	3.97µM*
